Bioassay records (PubChem)
TbHK1 inh = Trypanosoma brucei hexokinase 1 inhibitors, primary screen, biochemical, G6PDH-coupled NADH absorbance, MLSCN library | AID 1430, 2008 | inhibition, % at 10 µM | actives 0.11% (n = 220,000) | recombinant TbHK1, G6PDH-coupled NADH A340;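 active means inhibition of 50% or more in the single-dose primary screen; inactive means inhibition below 50%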
Insulin prom inh = inhibitors of insulin promoter-driven GFP, primary screen, imaging, TRM-6 cells (human fetal islet line), eGFP reporter, cell count; reporter expression induced with tamoxifen; inhibition, % at 2 µM; actives 0.9% (n = 130,000);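 active means inhibition above the mean plus 3 SD, with well images judged a real hit on visual review, cut at about 60% in these data, passing the limit was not always enough; inconclusive means inhibition over the cutoff but images rejected on review; inactive means inhibition not above the cutoff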
HSV replic up = enhancers of HSV replication in host cells, fold increase, host cell viability; HSV replication augmentation in cells; maximum fold increase; actives 0.005% (n = 220,000); AID 1956, 2009; in the data active means maximum fold increase above about 1.5; inconclusive means no clear call, values can overlap the other calls; tested in PC3 cells
Ins promoter up = insulin promoter activators in MIN6 cells, imaging, high-content screening, mouse beta cells; MIN6 insulin promoter-GFP reporter; stronger effect = higher value; z-score at 5 µM; actives 0.3% (n = 190,000);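 active means z-score above 3 at 5 µM with at least 500 cells counted in the well; inconclusive means wells under 500 cells, flagged as cytotoxic or low count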
ROMK primary = ROMK potassium channel modulators, primary screen, cell-based, thallium flux, MLSMR library | ATP-sensitive inward rectifier potassium channel 1 (Homo sapiens), P48048 | Tet-inducible ROMK, thallium flux fluorescence; actives lie on both sides | B-score at 10 µM | actives 2% (n = 130,000) | AID 1918, 2009;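 active means signal ratio slope over the read window, or its plate-corrected B-score, at least 3 SD from the plate mean, either direction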;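 further: B-score of the F/F0 ratio slope over 7 to 12 s after thallium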
Target sequence (P48048 whole entry, looked up): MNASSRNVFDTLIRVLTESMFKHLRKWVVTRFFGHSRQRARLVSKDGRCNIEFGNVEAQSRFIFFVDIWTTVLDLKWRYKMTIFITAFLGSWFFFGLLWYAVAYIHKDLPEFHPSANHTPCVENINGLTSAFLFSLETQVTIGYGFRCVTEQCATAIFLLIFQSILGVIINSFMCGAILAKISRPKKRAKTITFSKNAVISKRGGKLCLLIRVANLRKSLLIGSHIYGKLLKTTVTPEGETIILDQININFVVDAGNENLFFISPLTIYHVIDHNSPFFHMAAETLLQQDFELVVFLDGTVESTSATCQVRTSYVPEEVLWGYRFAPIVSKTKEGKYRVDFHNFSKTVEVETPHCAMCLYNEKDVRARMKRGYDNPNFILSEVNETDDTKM
ROMK retest = ROMK channel modulator hit retest, confirmation, cell-based, thallium flux, duplicate, resupplied hits; shares compounds with ROMK primary; fluorescence ratio; stronger effect = lower value; normalized thallium flux (F/F0 slope) at 10 µM; actives 54% (n = 3,000);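 active means Flux at 10 µM at least 3 SD below or above vehicle control mean in one or both replicates; inconclusive means no clear call, values can overlap the other calls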
An asterisk follows results filed as active; i = inactive; ? = inconclusive; . = not tested or not shown. The full list was thinned out, with hits kept by preference.

SMILES | TbHK1 inh | Insulin prom inh | HSV replic up | Ins promoter up | ROMK primary | ROMK retest
CN(C)C(=O)Oc1cccc(NC(=O)c2ccccc2C(F)(F)F)c1 | -9 | . | i | . | . | .
O=c1cccc2n1CC1CC2CN(c2nc(N3CCCCC3)nc(N3CCCCC3)n2)C1 (stereo not drawn) | -8 | -46 | i | -0.21 | -2 | .
O=P(Nc1cccc(Cl)c1)(Oc1ccccc1)Oc1ccccc1 | 8 | -18 | i | 1.2 | -0.64 | .
Cc1oc(-c2ccccc2Cl)nc1CN1C(=O)CN=C(c2ccccc2)c2ccccc21 | 2 | -51 | . | -1.2 | -2.8* | 0.058*
CN(CCCCC(=O)/C=N/O)Cc1ccccc1 (tested in a mixture with another compound) | -4 | -4 | i | -0.47 | 3.3* | 0.083
CCCCCSc1cc(OC)c(CCN(C)C)cc1OC | 5 | . | i | -0.27 | -1.5 | .
CCNC(=O)C1OC(n2cnc3c(N)ncnc32)C(O)C1O (stereo not drawn) | 5 | 31 | i | . | 4.3* | ?
O=C(COc1ccc2ccccc2c1)N1CCN(C2CCN(Cc3ccccc3)CC2)CC1 | -4 | 7 | i | 0.32 | -3* | 0.061*
CCNC(=S)NCCC1=c2ccccc2=N/C1=C\c1c(O)n(C)c(=O)n(C)c1=O | -29 | . | i | 0.54 | . | .
Cc1ccccc1N1C(=O)NC(=O)/C(=C\c2cc(Br)c(N3CCOCC3)o2)C1=O | -6 | . | i | 0.84 | . | 0.025*
CN(C)C(=O)Nc1cccc(OC(=O)N(C)C)c1 | 5 | 34 | i | 0.67 | . | 0.088
N#CSCC(=O)N1c2ccccc2CCc2ccccc21 | 4 | . | i | -0.21 | -3.9* | 0.046*
COC(=O)C1=C(c2cc3ccccc3s2)C[C@@H]2CC[C@H]1N2C(=O)NCc1ccc(C(F)(F)F)cc1 | . | . | i | . | . | .
O=[N+]([O-])c1ccc(N2CCCNCC2)c2ncccc12 | -15 | . | i | -0.22 | . | 0.039*
O=c1[nH]sc2cc(F)ccc12 | 6 | -6 | i | -0.94 | -7.6* | 0.054*
Cc1ccc(CN2C(=O)NC(=O)C3(Cc4c(nc5ccccn5c4=O)N4CCCCCC43)C2=O)cc1 (stereo not drawn) | 5 | . | i | 0.04 | -2.9* | 0.064*
CCN(CC)c1ccc(N=Cc2c(O)n(CCC3=CCCCC3)c(=O)[nH]c2=O)cc1 | 7 | 64 | . | 0.87 | -7.1* | 0.037*
CC1(C)CC(n2[nH]c(=O)c3c2NC(=O)CSC3c2ccc(F)cc2)CCO1 (stereo not drawn) | 0 | . | i | 0.25 | . | .
CC(=O)c1ccc2c(c1)OCO2 | 0 | 0 | i | 0.76 | 3* | 0.071
Cc1cccc(N/N=C(\C(N)=O)C2=NC(C)(C)Cc3ccccc32)c1 | -16 | 10 | i | -0.39 | -3* | 0.059*
CSc1nnc([C@@H](N)Cc2ccccc2)o1 | -3 | ? | i | 0.77 | . | .
CC(NC(=O)Cc1cccc2ccccc12)C(=O)N1CCC(=O)CC1 (stereo not drawn) | 3 | . | i | -0.46 | -0.69 | .
CN(C)c1ccc(N=Cc2c(O)n(CCC3=CCCCC3)c(=O)[nH]c2=O)cc1 | -11 | 21 | i | -0.03 | -2.7 | .
Cc1ccccc1N1C(=O)NC(=O)/C(=C/c2ccc(N3CCOCC3)o2)C1=O | -7 | . | ? | 0.21 | . | .
O=C(COc1ccccc1)N1CCN(C2CCCC2)CC1 | 21 | 25 | i | 0.76 | . | .
SMILES | TbHK1 inh | Insulin prom inh | HSV replic up | Ins promoter up | ROMK primary | ROMK retest
Cc1ccccc1CS(=O)(=O)Cc1ccc(C(=O)N2CCC3(CC2)OCCO3)o1 | 3 | -62 | . | -0.06 | -1.2 | .
O=c1[nH]c(=S)n(-c2ccc(Br)cc2)c(O)c1C=Nc1ccc(N2CCOCC2)cc1 | 7 | 33 | i | 0.53 | 0.0084 | 0.064*
CCCCn1c(O)c(C(C)=Nc2ccc3c(c2)CCC3)c(=O)[nH]c1=O | -4 | . | i | -0.13 | . | .
Cc1ccc2c(c1)C1CN(C)CCC1N2C(=O)/C(C#N)=C/c1ccc2c(c1)OCO2 (stereo not drawn) | -23 | 0 | i | 0.07 | -3.1* | 0.053*
CN(C)c1ccc(-[n+]2c(-c3ccccc3)cc(-c3ccccc3)cc2-c2ccccc2)cc1 | -1 | . | i | ? | -2.2* | 0.036*
Cc1ccc2c(c1)C1CN(C)CCC1N2C(=O)/C=C/c1ccc2c(c1)OCO2 (stereo not drawn) | -51 | . | i | -0.61 | -0.43 | .
NS(=O)(=O)c1cccc(N2CCNCC2)c1 | -3 | . | i | 0.1 | -0.21 | .
CCC(C)c1ccc(N2C(=O)NC(=O)/C(=C/c3cccn3CCOc3ccc(C)cc3)C2=O)cc1 (stereo not drawn) | 18 | . | i | 0.66 | . | 0.047*
c1ccc(-c2cc(-c3ccccc3)[n+](-c3ccccc3)c(-c3ccccc3)c2)cc1 | -20 | . | i | -4.1 | -3.6* | 0.044*
CC(C)(C)P(=O)(c1ccncc1)N1CCCC1 (stereo not drawn) | 4 | 0 | i | -0.97 | . | .
O=C1NC(=O)N(c2ccc3c(c2)OCO3)C(=O)/C1=C\c1ccc(N2CCCCC2)o1 | -7 | . | ? | 0.88 | . | 0.052*
C[C@H]1CCCC(=O)CCCCCc2cc(O)cc(O)c2C(=O)O1 | 5 | -118 | i | . | . | 0.063*
CCCC(=O)N(C)C1=Nc2ccc(Cl)cc2C(c2ccccc2)=[N+]([O-])C1 | -21 | . | i | -0.68 | . | .
CCN(CC)CC(O)c1ccc(C2CCCC2)cc1 (stereo not drawn) | 1 | 31 | i | 0.02 | -0.45 | .
CCC(C)(C)n1nnnc1CN1CCC(n2c(C)nc3cc(C(F)(F)F)ccc32)CC1 | -17 | 7 | i | -0.04 | . | .
CCCCCSc1cc(O)c(C(CNC)C(C)C)cc1OC (stereo not drawn) | 21 | 19 | i | 0.42 | -3.2* | 0.057*
CC(/C=N/NC(=O)c1n[nH]c2c1CCC2)=C\c1ccccc1 | -16 | -58 | i | -0.97 | 5.5* | 0.09
C[n+]1ccc(-c2ccncc2)cc1 | 6 | . | i | . | 1.1 | .
O=C1NC(=O)N(Cc2ccccc2Cl)C(=O)/C1=C/N1CCOCC1 | 3 | 0 | i | . | . | 0.06*
O=C(Cn1nc(-c2ccc(Cl)cc2)ccc1=O)N1CCC2(CC1)OCCO2 | -2 | 0 | i | 0.21 | -0.014 | .
C[n+]1c(-c2ccccc2)cc(-c2ccc(Cl)cc2)cc1-c1ccccc1 | -9 | . | i | -1.1 | -1.4 | .
CC(C)Sc1nnc([C@@H](N)Cc2ccccc2)o1 | -1 | -11 | i | -0.05 | . | 0.078
c1ccc2c(c1)CC1CNCc3cccc(c31)S2 (stereo not drawn) | 9 | -55 | i | . | -2.8* | 0.054*
O=[N+]([O-])c1ccc(N2CCCCCC2)c2ncccc12 | -3 | 30 | i | -0.8 | -0.79 | .
